The nature of experiment [1]: qHTS assay to identify small molecule agonists or antagonists of the thyroid stimulating hormone receptor (TSHR) signaling pathway - wild type cell line counter screen (AID 1259384; calls by dose curve). The settings on record: HEK293 wild type, cAMP HTRF counter-screen, hits give high values; series mostly up to 92.4 µM. In short, it runs like this: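 Wild-type Hek293 cells, 800/well, 18 h at 37C, then compound with Ro20-1724 for 30 min RT. cAMP by HTRF (cAMP-d2/anti-cAMP cryptate), 1 h RT, fluorescence read. 15 concentrations, triplicates.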

Experiment [2] addresses Thyrotropin receptor (Homo sapiens) (UniProt P16473). In words: qHTS assay to identify small molecule antagonists of the thyroid stimulating hormone receptor (TSHR) signaling pathway (AID 1259385; calls by dose curve; also: nearly all actives have a fitted effect of over 20% in size; also: potency is read from the fitted curve at half-maximal effect). Particulars: TSHR-HEK293 cAMP HTRF, TSH-stimulated antagonist mode; series mostly up to 92.4 µM. The essentials:
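TSHR-HEK293 cells (800/well) plated 18 h, then compounds with Ro20-1724 and TSH at 1.5 ng/mL final, 30 min at room temperature. cAMP quantified by HTRF (cAMP-d2/anti-cAMP-cryptate, 1 h); 15 concentrations in triplicate.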
(qHTS replaces the single test concentration by a dilution series.)

A short description of experiment [3]: qHTS assay to identify small molecule agonists of the estrogen receptor alpha (ER-alpha) signaling pathway in the presence of an antagonist - cell viability counter screen (AID 1259386).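 Also: cells exposed to compounds for 22 h at 37 °C before the viability read; nearly all actives have a fitted effect of over 30% in size.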 Also: potency is read from the fitted curve at half-maximal effect. Particulars: VM7Luc4E2 viability, CellTiter-Fluor fluorescence, 22 h; series mostly up to 92.4 µM. In short, it runs like this: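 Viability counter screen using VM7Luc4E2 (full-length ER-alpha, four ERE-luciferase). The cells were treated with compounds alongside ICI-182,780 10.0nM for 22hr, and live-cell protease fluorescence was quantified with CellTiter-Fluor.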

The target in experiment [4] is Progesterone receptor (Homo sapiens) (UniProt P06401). In words: qHTS assay to identify small molecule agonists of the progesterone receptor (PR) signaling pathway (AID 1346784; calls by dose curve; also: nearly all actives have a fitted effect of over 30% in size). The settings on record: PR-UAS-bla HEK293T, beta-lactamase FRET ratio, 16 h; series mostly up to 92.4 µM. The essentials:
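Reporter assay, GripTite PR-UAS-bla HEK 293T cells: 16 hr exposure to DMSO-dissolved compounds at 37C, 5% CO2, in steroid-depleted (2% charcoal-stripped FBS) medium; beta-lactamase measured by FRET fluorescence.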

Experiment [5] is described as follows: qHTS assay to identify small molecule agonists of the estrogen receptor beta (ER-beta) signaling pathway - cell viability counter screen (AID 1259380). Also: nearly all actives have a fitted effect of over 30% in size. Also: potency is read from the fitted curve at half-maximal effect. Particulars: ER-beta-bla HEK293T viability, CellTiter-Glo luminescence, 16 h; series mostly up to 92.4 µM. The essentials: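 CellTiter-Glo read, 30 min RT, same wells as bla assay; cells ER-beta-UAS-bla HEK293T; 16 hr compound, 37C; medium 2% charcoal-stripped FBS.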

The nature of experiment [6]: qHTS assay to identify small molecule antagonists of the estrogen receptor beta (ER-beta) signaling pathway - cell viability counter screen (AID 1259382). Also: nearly all actives have a fitted effect of over 55% in size. Also: potency is read from the fitted curve at half-maximal effect. Particulars: ER-beta-UAS-bla HEK293T viability, CellTiter-Glo luminescence, 16 h; series mostly up to 92.4 µM. The essentials:
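In this multiplexed counter screen, cells were seeded at 2,000 per well in medium with 2% charcoal-stripped FBS and incubated 6 hr before compound and 1nM final E2 were added. Sixteen hours later, ATP-based luminescence reported viability.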

Experiment [7] addresses Estrogen receptor (Homo sapiens) (UniProt P03372). In words: qHTS assay to identify small molecule agonists of the estrogen receptor alpha (ER-alpha) signaling pathway in the presence of an antagonist (AID 1259383; calls by dose curve; also: top concentration of the series differs between compounds; nearly all actives have a fitted effect of over 15% in size). The settings on record: VM7Luc4E2 cells, ERE-luciferase, +ICI-182,780, 22 h; series mostly up to 92.4 µM. In short, it runs like this:
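Stably transfected VM7Luc4E2 reporter cells, kept 5 days in charcoal-stripped serum, received ICI-182,780 at 10.0nM final before compound addition. Following 22hr incubation at 37C and 5% CO2, luciferase signal was read by luminescence.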

Experiment [8] is described as follows: qHTS assay to identify small molecule agonists of the androgen receptor (AR) signaling pathway in the presence of an antagonist - cell viability counter screen (AID 1259379). Also: nearly all actives have a fitted effect of over 25% in size. Also: potency is read from the fitted curve at half-maximal effect. Particulars: MDA-kb2 viability, CellTiter-Fluor, 16 h; series mostly up to 92.4 µM. The essentials:
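Seed MDA-kb2 at 3,000 cells/well; incubate 5 hr, 37C, 0% CO2. Add nilutamide to 3.0uM final, then pin compounds at 15 concentrations. Incubate 16 hr. Add CellTiter-Fluor at 15 hr, read fluorescence after 1 hr.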

For experiment [9], the target named is Androgen receptor (Homo sapiens) (UniProt P10275). Nature of the experiment: qHTS assay to identify small molecule agonists of the androgen receptor (AR) signaling pathway in the presence of an antagonist (AID 1259381; calls by dose curve; also: nearly all actives have a fitted effect of over 15% in size; also: potency is read from the fitted curve at half-maximal effect). Particulars: MDA-kb2 MMTV-luciferase, AR agonist + nilutamide, 16 h; series mostly up to 92.4 µM. The essentials: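 Test compounds at 15 concentrations were incubated for 16hr with MDA-kb2 reporter cells in presence of 3.0uM nilutamide (final). Signal: ONE-Glo luciferase luminescence.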

Molecules are shown by their SMILES. Records with an inconclusive call do not appear. Activity calls are given as the source filed them. Unless noted, calls follow the shape of the dose curve; as a rule, active = well fitted curve in the direction sought with a large enough effect in the repeat runs; inconclusive = weak or mixed curves; inactive = no such curve, though single readings can be large; an effect the other way counts as inactive or inconclusive.

Thyrotropin receptor (Homo sapiens), sequence (P16473 whole entry, looked up): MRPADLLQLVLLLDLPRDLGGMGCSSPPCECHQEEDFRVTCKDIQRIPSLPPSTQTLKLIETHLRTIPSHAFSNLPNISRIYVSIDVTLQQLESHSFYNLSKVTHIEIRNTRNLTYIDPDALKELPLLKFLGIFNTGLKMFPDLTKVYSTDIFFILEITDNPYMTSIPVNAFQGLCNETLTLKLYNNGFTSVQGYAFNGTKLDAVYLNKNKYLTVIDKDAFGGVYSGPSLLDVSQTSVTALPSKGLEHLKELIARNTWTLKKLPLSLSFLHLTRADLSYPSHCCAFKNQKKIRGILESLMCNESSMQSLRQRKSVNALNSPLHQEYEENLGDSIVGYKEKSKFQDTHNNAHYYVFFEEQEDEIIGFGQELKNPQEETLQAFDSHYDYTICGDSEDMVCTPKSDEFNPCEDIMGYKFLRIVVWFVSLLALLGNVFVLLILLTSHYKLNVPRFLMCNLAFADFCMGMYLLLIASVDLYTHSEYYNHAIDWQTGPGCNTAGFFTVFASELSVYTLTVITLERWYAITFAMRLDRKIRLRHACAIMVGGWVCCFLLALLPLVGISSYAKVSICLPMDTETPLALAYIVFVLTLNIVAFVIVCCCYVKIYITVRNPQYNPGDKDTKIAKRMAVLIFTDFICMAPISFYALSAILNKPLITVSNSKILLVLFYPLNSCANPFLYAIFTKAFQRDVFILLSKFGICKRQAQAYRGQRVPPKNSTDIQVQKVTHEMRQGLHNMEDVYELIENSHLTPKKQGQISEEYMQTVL
Estrogen receptor (Homo sapiens), sequence (P03372 whole entry, looked up): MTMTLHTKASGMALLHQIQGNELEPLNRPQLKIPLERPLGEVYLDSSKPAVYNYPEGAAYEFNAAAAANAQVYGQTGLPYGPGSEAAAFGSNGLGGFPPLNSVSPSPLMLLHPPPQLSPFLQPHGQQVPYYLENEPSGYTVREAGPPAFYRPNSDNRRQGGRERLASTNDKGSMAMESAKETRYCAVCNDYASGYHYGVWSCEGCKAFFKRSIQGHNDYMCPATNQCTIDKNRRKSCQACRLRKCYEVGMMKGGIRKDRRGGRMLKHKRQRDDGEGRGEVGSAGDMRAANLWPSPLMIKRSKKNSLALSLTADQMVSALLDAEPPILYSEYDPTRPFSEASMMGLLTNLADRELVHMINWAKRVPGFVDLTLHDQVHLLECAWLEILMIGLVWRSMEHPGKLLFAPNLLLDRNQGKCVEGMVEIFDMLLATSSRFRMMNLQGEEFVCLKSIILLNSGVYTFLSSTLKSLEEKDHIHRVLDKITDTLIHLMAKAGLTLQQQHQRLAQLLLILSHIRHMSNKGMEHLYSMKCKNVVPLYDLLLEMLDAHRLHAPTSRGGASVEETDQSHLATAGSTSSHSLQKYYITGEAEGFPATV
Progesterone receptor (Homo sapiens), sequence (P06401 whole entry, looked up): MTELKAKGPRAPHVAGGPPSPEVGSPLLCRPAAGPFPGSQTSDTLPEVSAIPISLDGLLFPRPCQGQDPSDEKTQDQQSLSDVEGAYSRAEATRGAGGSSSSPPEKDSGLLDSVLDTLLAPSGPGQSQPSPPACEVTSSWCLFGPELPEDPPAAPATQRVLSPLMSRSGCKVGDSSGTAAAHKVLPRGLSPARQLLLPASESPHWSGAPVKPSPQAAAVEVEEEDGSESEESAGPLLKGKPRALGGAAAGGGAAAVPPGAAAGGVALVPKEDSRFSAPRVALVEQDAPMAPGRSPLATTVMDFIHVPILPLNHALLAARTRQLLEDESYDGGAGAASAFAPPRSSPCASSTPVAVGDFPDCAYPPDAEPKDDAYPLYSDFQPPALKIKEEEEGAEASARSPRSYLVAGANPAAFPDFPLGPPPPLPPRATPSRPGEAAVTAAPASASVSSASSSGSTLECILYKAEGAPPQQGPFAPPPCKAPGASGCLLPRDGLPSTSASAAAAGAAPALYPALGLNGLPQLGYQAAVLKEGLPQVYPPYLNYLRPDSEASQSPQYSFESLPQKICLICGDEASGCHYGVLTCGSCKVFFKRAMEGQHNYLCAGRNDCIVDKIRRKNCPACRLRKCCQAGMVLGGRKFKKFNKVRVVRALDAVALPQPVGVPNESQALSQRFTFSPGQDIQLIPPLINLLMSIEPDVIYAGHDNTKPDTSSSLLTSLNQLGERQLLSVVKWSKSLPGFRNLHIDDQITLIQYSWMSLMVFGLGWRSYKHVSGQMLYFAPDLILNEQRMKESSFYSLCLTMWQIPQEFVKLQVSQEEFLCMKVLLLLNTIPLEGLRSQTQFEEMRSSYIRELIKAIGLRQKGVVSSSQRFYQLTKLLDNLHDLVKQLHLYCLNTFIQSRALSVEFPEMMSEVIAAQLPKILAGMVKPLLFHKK
Androgen receptor (Homo sapiens), sequence (P10275 whole entry, looked up): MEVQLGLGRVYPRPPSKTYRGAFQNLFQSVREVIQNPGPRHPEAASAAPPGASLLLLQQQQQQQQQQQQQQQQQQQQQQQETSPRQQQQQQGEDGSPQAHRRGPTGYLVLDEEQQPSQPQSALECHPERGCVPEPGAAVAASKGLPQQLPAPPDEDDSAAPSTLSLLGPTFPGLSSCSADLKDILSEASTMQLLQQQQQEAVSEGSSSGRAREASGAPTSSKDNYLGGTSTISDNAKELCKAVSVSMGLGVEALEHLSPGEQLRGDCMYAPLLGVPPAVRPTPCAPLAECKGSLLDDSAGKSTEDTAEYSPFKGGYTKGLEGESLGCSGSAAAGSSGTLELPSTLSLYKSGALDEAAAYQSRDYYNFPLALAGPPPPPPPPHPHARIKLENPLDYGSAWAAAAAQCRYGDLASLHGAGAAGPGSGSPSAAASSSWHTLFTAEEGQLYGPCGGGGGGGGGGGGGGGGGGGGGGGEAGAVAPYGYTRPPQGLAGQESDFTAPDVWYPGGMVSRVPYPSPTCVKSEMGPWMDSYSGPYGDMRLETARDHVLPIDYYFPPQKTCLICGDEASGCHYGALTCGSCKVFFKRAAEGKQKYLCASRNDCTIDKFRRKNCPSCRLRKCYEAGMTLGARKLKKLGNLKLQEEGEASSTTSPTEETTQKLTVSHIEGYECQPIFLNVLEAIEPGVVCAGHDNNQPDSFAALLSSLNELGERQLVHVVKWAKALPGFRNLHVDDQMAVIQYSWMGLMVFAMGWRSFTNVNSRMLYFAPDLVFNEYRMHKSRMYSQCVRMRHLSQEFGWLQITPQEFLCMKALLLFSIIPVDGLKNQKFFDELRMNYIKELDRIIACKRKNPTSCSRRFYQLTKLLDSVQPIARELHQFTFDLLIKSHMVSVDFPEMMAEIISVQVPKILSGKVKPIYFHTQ

Take `CC(C)c1cccc(C(C)C)c1N1C(=O)c2ccc(O)cc2C1=O`: the molecule was called inactive in experiment [1] and in [4]. Further, the Potency result in [2] and in experiment [3] was “inactive” throughout.

`CC(=O)Oc1ccc(C2(c3ccc(OC(C)=O)cc3)C(=O)Nc3ccccc32)cc1`: the Potency entry in experiment [5], in experiment [6] and in experiment [7] was “inactive” throughout. The molecule was classed as inactive in experiment [1] and in experiment [4]. Besides, in experiment [3], the Potency is 0.668 µM (active).

Consider `CCN(CC)c1ccc(N)cc1`, for which the Potency in experiment [8] is 19.9 µM (active); in experiment [6] it was 49.9 µM (active); in experiment [3], 28.1 µM (active). Also, the molecule was classed as inactive in experiment [1].

In the case of `CCCCN(CCCC)CCC(O)c1cc2c(Cl)cc(Cl)cc2c2cc(C(F)(F)F)ccc12` (stereo not given), the Potency in experiment [5] is 7.5 µM (active). Also, the Potency entry in experiment [7], in [2] and in experiment [3] was “inactive” in each case. Moreover, the molecule was called inactive in experiment [1] and in experiment [4].

Consider `O[C@@H](c1cc(C(F)(F)F)nc2c(C(F)(F)F)cccc12)[C@H]1CCCCN1`, for which the Potency in experiment [5] is 21.1 µM (active); in experiment [6], 16.8 µM (active). Moreover, the Potency entry in experiment [7] and in experiment [3] was “inactive” each time. In addition, the outcome in [1] was inactive.

Regarding `CCO[Si](CCCSSSSCCC[Si](OCC)(OCC)OCC)(OCC)OCC`, the results for the Potency in experiment [5] and in experiment [6] were 61.2 µM (active) and 54.5 µM (active), respectively. Also, the Potency entry in experiment [7] and in [3] was “inactive” throughout. Also, in [4], the outcome was inactive.

Take `C[n+]1c2cc(N)ccc2cc2ccc(N)cc21` (tested in a mixture with another compound): in experiment [5], the Potency is 11.9 µM (active). Further, the Potency result in [9] was “inactive”.

Regarding `CC(O)C#CC(C)O` (stereo not given), the Potency result in [8], in experiment [7] and in experiment [3] was “inactive” each time. The result in experiment [1] was inactive.

With `Nc1ccc2cc3ccc(N)cc3nc2c1`, the Potency in [5] was 2.37 µM (active). Moreover, the Potency entry in experiment [9] and in [6] was “inactive” each time. Moreover, in [4], the outcome was inactive.

`C[C@@]12C(=O)OC(=O)[C@]1(C)C1CCC2O1`: the Potency in experiment [8] is 5.96 µM (active). In addition, the Potency result in [7] and in experiment [3] was “inactive” throughout. Also, in experiment [4], the outcome was inactive.

With `CCCCCCCC/C=C\CCCCCCCC(=O)N(C)CC(=O)O`, the Potency was 54.5 µM (active) in [5] and 61.1 µM (active) in [6]. For the same molecule, in experiment [1], the call was inactive. Further, the Potency entry in [2] and in experiment [3] was “inactive” each time.

For the molecule `Oc1c(Br)cc(Br)c2cccnc12`, the Potency in [5] was 1.19 µM (active). The Potency result in experiment [7], in experiment [2] and in [3] was “inactive” throughout. In experiment [1], the call was inactive.

For the molecule `CCCCCCCCCCOCC(O)CN` (stereo not given), the Potency in [5] and in [6] was 26.6 µM (active) in each case. The Potency entry in [9], in experiment [7], in experiment [2] and in experiment [3] was “inactive” in each case. Further, the result in experiment [1] was inactive.

For `CN(C)CCCN1c2ccccc2Sc2ccc(C(F)(F)F)cc21`, the Potency in experiment [5] was 18.8 µM (active); in experiment [6], 18.8 µM (active); in experiment [2], 29.8 µM (active). Besides, the molecule was classed as inactive in [1] and in experiment [4]. Also, the Potency entry in experiment [3] was “inactive”.

In the case of `CCCCCCCCCCCCCCNCCO`, the Potency in experiment [5] was 26.6 µM (active); in experiment [2] it was 23.7 µM (active). In addition, the Potency entry in [6], in experiment [7] and in experiment [3] was “inactive” in each case. Also, the result in experiment [1] and in experiment [4] was inactive.

In the case of `O=C(c1ccccc1)c1cc(Cl)ccc1O`, the Potency entry in experiment [8], in [7] and in experiment [3] was “inactive” in each case. Also, the outcome in [4] was inactive.

Take `Oc1ccc(-c2ccc(O)cc2)cc1`: the Potency entry in experiment [8], in experiment [6], in experiment [2] and in [3] was “inactive” in each case. For the same molecule, the call in [1] was inactive.

In the case of `Clc1ccccc1CN1CCc2sccc2C1`, the Potency entry in experiment [8], in [6] and in experiment [3] was “inactive” in each case.

Regarding `C[C@]12CC[C@H]3C(=CCc4cc(O)ccc43)[C@@H]1CCC2=O`, the Potency in experiment [5] was 27.3 µM (active); in experiment [9] it was 5.45 µM (active); in [6], 30.6 µM (active). The call in experiment [1] and in [4] was inactive. Besides, the Potency result in [3] was “inactive”.

As for `CCC1(c2cnc[nH]2)Cc2ccccc2C1`, the Potency result in experiment [8], in experiment [6] and in experiment [3] was “inactive” in each case.

With `CN(C)c1ccc(N=NS(=O)(=O)O)cc1`, the results for the Potency in experiment [8] and in experiment [3] were 16.2 µM (active) and 38.6 µM (active), respectively. In addition, the Potency result in experiment [9] is “inactive”. In experiment [4], the result was inactive.

As for `c1cc2c3c(c1)ccc1cccc(c13)C2`, the Potency entry in [8], in experiment [6] and in [3] was “inactive” in each case. Besides, the molecule was called inactive in experiment [1] and in experiment [4].

On to `COc1ccc2sc(C(=O)Nc3nnn[nH]3)c(OC(C)C)c2c1`, for which, in [5], the Potency is 6.83 µM (active). The Potency entry in [7] and in experiment [2] was “inactive” throughout. The call in [1] and in experiment [4] was inactive.

Consider `COc1ccc(C#N)cc1`, for which the Potency entry in [8], in [6], in [2] and in experiment [3] was “inactive” in each case. Moreover, the result in experiment [1] and in experiment [4] was inactive.
